Compound activity deposited in PubChem BioAssay by National Center for Advancing Translational Sciences (NCATS).
CtBP-E1A inh – blocks the CtBP interaction with E1A; AlphaScreen GST-E1A/His-CtBP binding, 1536-well; stronger effect = lower value; AID 651724; 340,000 compounds, 0.49% hits; activity change, % (concentration not given with the values); in the data active = activity change below about -65%; inconclusive = mostly about -30% to -63%
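In 5 uL wells, 23 nL compound meets equimolar GST-E1A and His-CtBP (5X stock 125 nM each) for 2 h, 37 °C. Beads (5X, 50 ug/mL) then 1 h, 37 °C, dark.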
PKM2 act – increases activity of human pyruvate kinase M2 | 260,000 compounds, 0.34% hits | P14618 | purified PKM2, Kinase-Glo ATP luminescence, activation; response scale: 0% is enzyme alone, no compound | Potency, µM (series often up to 57.5 µM), most hits filed as activators | AID 1631; also: nearly all actives have a fitted effect of over 55% in size
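hPK-M2, >95% pure; 0.1 mM ADP / 0.5 mM PEP final; imidazole pH7.2 buffer w/ 7 mM MgCl2, 50 mM KCl; 1 h RT; Kinase-Glo lum. Intermediate enzyme activity for dual inhibitor/activator qHTS.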
RORgamma inh – blocks mouse ROR gamma transcriptional activity; P51450; Drosophila S2 Gal4-RORgamma UAS-luciferase reporter, 20 h; Potency, µM (titrated, usually from 53.6 µM), usual class: inhibitors; 310,000 compounds, 5.4% hits; also: nearly all actives have a fitted effect of over 60% in size
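Stable Schneider cell line, Gal4 DNA-binding domain fused to ROR gamma, UAS-luciferase. Cmpd 1 hr RT → CuSO4 700 uM final → 20 hr RT → luciferase reagent 10 min → luminescence.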
VP16 counter – inhibits Gal4-VP16 luciferase reporter, ROR gamma counter-screen | Drosophila S2 Gal4-VP16 UAS-luciferase, luminescence, 20 h | Potency, µM (highest dose often 53.6 µM), usual class: inhibitors | 310,000 compounds, 3.5% hits | AID 2546;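 also: Gal4-VP16 expression switched on by copper sulfate through the metallothionein promoter; nearly all actives have a fitted effect of over 50% in size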
Six1-Eya2 inh – blocks human Six1 binding to Eya2; Q15475+O00167; AlphaScreen GST-Six1/His-Eya2 binding, biochemical; stronger effect = lower value; activity change, % (test concentration not listed); 360,000 compounds, 0.56% hits; AID 651725; in the data active = activity change below about -65%; inconclusive = mostly about -30% to -63%
Target sequence (O00167 whole entry, looked up): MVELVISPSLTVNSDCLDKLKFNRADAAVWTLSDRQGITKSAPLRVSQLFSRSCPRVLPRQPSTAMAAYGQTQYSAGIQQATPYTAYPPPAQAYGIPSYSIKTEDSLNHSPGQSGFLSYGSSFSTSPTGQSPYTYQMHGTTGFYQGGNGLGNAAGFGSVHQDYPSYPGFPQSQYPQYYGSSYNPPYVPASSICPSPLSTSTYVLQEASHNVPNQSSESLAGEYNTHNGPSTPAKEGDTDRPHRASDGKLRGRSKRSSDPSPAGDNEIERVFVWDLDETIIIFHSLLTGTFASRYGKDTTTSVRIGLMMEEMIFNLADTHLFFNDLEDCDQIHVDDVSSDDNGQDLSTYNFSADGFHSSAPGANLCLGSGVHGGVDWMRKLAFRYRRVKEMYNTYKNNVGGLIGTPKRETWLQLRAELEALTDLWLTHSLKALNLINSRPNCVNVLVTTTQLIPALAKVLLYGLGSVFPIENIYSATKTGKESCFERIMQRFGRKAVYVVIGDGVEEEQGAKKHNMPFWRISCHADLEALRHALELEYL
Target sequence (Q15475 whole entry, looked up): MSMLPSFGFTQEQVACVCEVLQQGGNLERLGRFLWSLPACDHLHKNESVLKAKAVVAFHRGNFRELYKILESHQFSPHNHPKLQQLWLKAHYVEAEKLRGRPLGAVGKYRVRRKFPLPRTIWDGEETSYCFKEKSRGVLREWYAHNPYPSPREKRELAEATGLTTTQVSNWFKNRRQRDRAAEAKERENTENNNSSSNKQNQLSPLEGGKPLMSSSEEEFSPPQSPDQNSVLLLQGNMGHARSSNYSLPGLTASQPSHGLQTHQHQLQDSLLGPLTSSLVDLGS
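Compounds are tested against tagged Six1 and Eya2 proteins bridged by glutathione donor and nickel acceptor beads; after a one-hour incubation at 37 °C without light, AlphaScreen emission is recorded.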
Each line names hits and unclear results; the compound was inactive in the other large screens; ! = a repeat was not active. The list is not random: actives were taken first. Their share in the collection is about 5.6%. Unless noted, calls follow the shape of the dose curve; as a rule, active = well fitted curve in the direction sought with a large enough effect; inconclusive = small, poorly fitted or top-dose-only effect, or another doubt; inactive = no such curve, though single readings can be large; an effect the other way counts as inactive or inconclusive.

FC(F)(F)c1ccccc1NC(=S)N/N=C1\CC2CC=CC12 (stereo unspecified)	RORgamma inh 0.5µM, VP16 counter 14µM
CC(C)(C)C(=O)O/N=C(\N)Cc1ccc(-c2csnn2)cc1	VP16 counter inconclusive
Cc1cc(C(=O)Nc2ccc3ccccc3c2)c(C)o1	RORgamma inh 8.91µM, VP16 counter inconclusive
N#CCC(=N)N1CCN(c2ccc(Cl)cc2)CC1	none
CNC(=O)CC12CC3CC(CC(C3)C1)C2	none
COc1ccc(CNC(=S)N2CCN(Cc3ccccc3)CC2)cc1	none (no result: CtBP-E1A inh)
CSc1ccc(/C=N/Nc2nc(C)cc(C)n2)cc1	RORgamma inh 11.2µM, VP16 counter inconclusive
O=C(COC(=O)/C=C/c1ccco1)NCCN1C(=O)CSC1=O	none (no result: PKM2 act, RORgamma inh, VP16 counter)
Cc1csc(=O)n1CC(=O)OC(C)C(=O)Nc1cccc(Cl)c1 (stereo unspecified)	none (no result: PKM2 act, RORgamma inh, VP16 counter)
O=C(/C(=C/c1ccc(Cl)cc1)c1nc2ccccc2[nH]1)c1ccccc1	RORgamma inh 4.47µM, VP16 counter 10µM
O=S(=O)(c1ccccc1)N1CCN(c2nnc(-c3ccccc3)c3ccccc23)CC1	none
OCC1=CC[N+]2(Cc3ccccc3)CCC(O)[C@@H]12 (stereo partly specified)	none (no result: CtBP-E1A inh, PKM2 act, Six1-Eya2 inh)
Cc1ccc(C(=O)NCCn2cc(SCC(=O)N3CCOCC3)c3ccccc32)cc1	RORgamma inh 12.6µM
S=C(NC1CCCC1)N1CCN(c2cccc(Cl)c2)CC1	RORgamma inh 11µM
CC(O)CNc1nc2ccccc2n1-c1ncnc2sc3c(c12)CCC3 (stereo unspecified)	RORgamma inh inconclusive, VP16 counter 14µM
CN(CC(O)COc1c(F)cc(Br)cc1F)C1CCCCC1 (stereo unspecified)	none
Cc1ccsc1-c1nc(-c2ccccc2)c(-c2ccccc2)[nH]1	RORgamma inh 3.98µM, VP16 counter inconclusive
Cc1cc(NC(=O)c2ccc(C#N)cc2)on1	none (no result: CtBP-E1A inh)
Cc1ccc2nc(-c3ccc(NC(=O)CSCC(=O)O)cc3)sc2c1	CtBP-E1A inh inconclusive, RORgamma inh 11µM
CCc1ccc(CN(C)C(=O)CCc2nnc(COc3ccccc3)o2)cc1	none (no result: CtBP-E1A inh)
COc1cccc(C(=O)Oc2c(CN3CCOCC3)cc(Cl)c3cccnc23)c1	CtBP-E1A inh -91, RORgamma inh 2.8µM, VP16 counter 4.5µM, Six1-Eya2 inh -88
COC(=O)c1cn(C(=O)c2cc(Cl)ccc2Cl)c2ccccc12	none
CCCCN1C(=O)C(C(=O)OCc2ccccc2)CC2=C1CCCC2=O (stereo unspecified)	none (no result: PKM2 act, RORgamma inh, VP16 counter)
COCC(=O)N1CCCC(C(=O)c2ccc(-c3ccccc3)c(F)c2)C1 (stereo unspecified)	RORgamma inh inconclusive
CC1(C)CC(=O)C2=C(C1)NC(=S)C(C#N)C21CCCCC1 (stereo unspecified)	RORgamma inh 10µM
O=C(NC1CCSc2ccccc21)c1ccc(F)c(S(=O)(=O)N2CCOCC2)c1 (stereo unspecified)	none
O=C(Cc1ccccc1)N/N=C/c1cc(Br)cc(Br)c1O	RORgamma inh 0.79µM, VP16 counter 1.6µM, Six1-Eya2 inh inconclusive (no result: PKM2 act)
Cc1ccc(/C=C/C(=O)NC(=S)Nc2ccccc2C(=O)NC2CCCCC2)cc1	RORgamma inh inconclusive
Cn1cc(Cl)c(C(=O)N/N=C/c2ccc3c4c(cccc24)CC3)n1	CtBP-E1A inh inconclusive, RORgamma inh inconclusive (no result: PKM2 act)
O=C(CN1CCN(Cc2ccc3c(c2)OCO3)CC1)NCC(F)(F)F	none
CC(Sc1ccccc1)C(=O)NCC(c1ccco1)N1CCCCC1 (stereo unspecified)	none (no result: PKM2 act, RORgamma inh, VP16 counter)
C=CCn1c(=S)[nH]c2scc(-c3cccs3)c2c1=O	RORgamma inh 0.63µM, VP16 counter 0.79µM
Cc1cc2c(sc3c(C)ccc(C)c32)c(C)n1	RORgamma inh 18µM
C/C(=N\NC(=O)Cc1ccccc1)c1ccc(Br)s1	none (no result: CtBP-E1A inh)
O=C(O)Cn1c(-c2ccccc2)cc2ccccc21	none
Cc1ccc(CSc2nnc(-c3ccc4c(c3)OCO4)o2)cc1	none
Cc1nc(S/C(=C/c2ccc(-c3cccc(Cl)c3)o2)C(=O)O)n[nH]1	RORgamma inh 1.26µM, VP16 counter 3.55µM
CCCCCCCCC/C=C/CC1CC(=O)OC1=O (stereo unspecified)	none (no result: CtBP-E1A inh, PKM2 act, Six1-Eya2 inh)
COc1ccc2nc(C)cc(N3CCOCC3)c2c1	none
Cc1cc(C)c(NC(=S)N(C)C)cc1C	RORgamma inh 7.9µM (no result: CtBP-E1A inh)
Cc1cc(NC(=O)CCCSc2nc(-c3ccco3)cc(C(F)(F)F)n2)no1	none
COc1cccc(/C=N/NC(=O)C(=O)NCc2ccco2)c1OC	none
COc1ccccc1-c1cc(C(F)(F)F)nc(S(=O)(=O)CCCC(=O)Nc2cc(C)on2)n1	RORgamma inh 11µM, VP16 counter 7.9µM
CC1(C)NC(=O)N(c2ccc([N+](=O)[O-])c(C(F)(F)F)c2)C1=O	RORgamma inh inconclusive, VP16 counter 16µM! (no result: PKM2 act)
O=C(NC(=S)Nc1ccc2oc(=O)ccc2c1)c1cccc(Cl)c1	RORgamma inh 2.8µM
Cc1c2c(nc3ccccc13)CCC(C(C)(C)C)C2 (stereo unspecified)	RORgamma inh 4µM, VP16 counter inconclusive
COc1ccc(/C=C/C(=O)c2ccc(O)cc2)cc1CN1CCOCC1	CtBP-E1A inh -86, Six1-Eya2 inh inconclusive
Cn1c(=O)c2c(nc(NCc3ccc4c(c3)OCO4)n2Cc2ccc(F)cc2)n(C)c1=O	VP16 counter 10µM
CSc1ccccc1NC(=S)Nc1cccc(C(F)(F)F)c1	VP16 counter inconclusive
O=C(NC(=S)NCC1CCCO1)c1cccc([N+](=O)[O-])c1 (stereo unspecified)	RORgamma inh inconclusive, VP16 counter inconclusive
CC(C)(C)OC(=O)NCCCC[C@H](NC(=O)c1nc[nH]c1C(=O)NCc1ccccc1)C(=O)OC(C)(C)C	RORgamma inh 14µM, VP16 counter inconclusive
COc1ccc(/C=N/NC(N)=S)cc1OC(=O)c1cccc2ccccc12	RORgamma inh 2.5µM, VP16 counter 5µM
COCCn1c(SCC(=O)Nc2ncc(C)s2)nc2sc3c(c2c1=O)CCC3	PKM2 act inconclusive, VP16 counter 10µM (no result: CtBP-E1A inh, Six1-Eya2 inh)
